Results on 46 sequences are retold here after the supplement of paper PMC11417369.

± gives the standard deviation of the averaged measurements. The full ranking holds about 25,000 sequences; the median of “ln(normalized median fluorescence intensity)” is about 8.6, and the highest 2% start at about 10. This excerpt belongs to a sample that is enriched for the highest values.

The test system of this assay is PfAP2-EXP AP2 domain (GST-tagged). Description: gcPBM binding intensity (ln(normalized median fluorescence intensity)); higher = stronger DNA binding. The essentials:
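Binding of GST-tagged P. falciparum DNA-binding domains, expressed in E. coli and used at about 25 μg on average, was carried out for 1 h in 1× PBS containing 1% milk, 0.2 mg/ml BSA, 0.5% salmon testes DNA and 0.03% Triton X-100. The target was an Agilent 4 × 180k array of primer-extended double-stranded 36-bp intergenic genomic probes plus negative controls, read with Alexa488 anti-GST antibody at 488 nm. Binding intensity is the highest Masliner-normalised natural-log median intensity across replicate spots of either probe orientation.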
For the sequence “TTTTGTTGCTCTTTTTTTTTTTTTTTTAACTGTATG [CACACA_negctrl_site1072]”, the “gcPBM binding intensity (ln)” value turned out to be 8.57 ± 0.43. On to “AATACGTTTATATATTGTACGTTATATATATATATA [XGTACX_site7452]”, for which the “gcPBM binding intensity (ln)” value stood at 9.91 ± 0.33. For the sequence “AACTTACTTGGACATACACACATATATATATATATA [CACACA_site2978]”, the “gcPBM binding intensity (ln)” value turned out to be 10.2 ± 0.44. On to “CATTATTATTAACATACACACGTGTTAAATACACCC [CACACA_site6118]”, for which the “gcPBM binding intensity (ln)” value is 8.91 ± 0.6. Turning to “AAATAATTTACTTAATGTACATATATATATATATAT [XGTACX_site8594]”, the “gcPBM binding intensity (ln)” value stood at 10.59 ± 0.092.

For “AAAAAAAAAAAAATCACACATATGTATTTATATATA [CACACA_site5790]”, the “gcPBM binding intensity (ln)” value amounted to 8.21 ± 0.46.

On to “TATAACATAGGACACACACACATACATACACAAAAA [CACACA_site5062]”, for which the “gcPBM binding intensity (ln)” value amounted to 8.94 ± 0.35. The same measure for “AACTGATTATTTTTTTGTACATATATAATAATATAT [XGTACX_site5953]”: 8.61 ± 0.33.

“ATATATATAATAAGTGGTACAAGTTATTCATTAAAT [XGTACX_site7063]”: the “gcPBM binding intensity (ln)” value came out at 8.64 ± 0.3. The same measure for “ACATACACATATACATGTACATATATATATATATAT [XGTACX_site5082]”: 10.2 ± 0.2; for “ACGTATCAAAAAATTTGTACATATATATATATATAT [XGTACX_site1024]”: 10.1 ± 0.35. The same measure for “TAAGAAAAATATATATGTACACATATATATATATAT [XGTACX_site8542]”: 9.97 ± 0.57; for “AGAAACCTTGTTAGTTAGCATATATATATATATATA [CACACA_negctrl_site372]”: 10.2 ± 0.49; for “TTTTTTTTTTTTTACACACCCAAATCACATACATAT [CACACA_site6089]”: 8.59 ± 0.44. Take “AAAAAAAAAAAAAAAGCACACATATAAATATGAATA [CACACA_site8391]”: the “gcPBM binding intensity (ln)” value is 8.41 ± 0.24. For “TTTAAAATTATAAGGATTAAAAAAAAAAAAAATAAA [CACACA_negctrl_site114]”, the “gcPBM binding intensity (ln)” value turned out to be 8.27 ± 0.45. For “TTTTTTTTTCGCTTTTGTACACATTTTATAGAACAG [XGTACX_site2416]”, the “gcPBM binding intensity (ln)” value is 8.87 ± 0.46.

“AATGATTTTAAATGAACATAATTTATATTCATAACA [GTGCAC_negctrl_site256]”: the “gcPBM binding intensity (ln)” value amounted to 8.04 ± 0.42. With “TACATACATAAACACACACACACATATATATATATA [CACACA_site8953]” the figure was 10.1 ± 0.35. The same measure for “TATACACCCGGACACACACACATATATATATATATA [CACACA_site5030]”: 10.1 ± 0.54; for “TGATGAAAATTTTTCTGTACAAAAAGTATGAAGGTA [XGTACX_site8901]”: 8.88 ± 0.38; for “CATACACCCATACATACACACATACATACACCCATA [CACACA_site5124]”: 8.67 ± 0.47. With “CACCCACACCAACACACACACATATATAATATATAT [CACACA_site595]” the figure was 8.81 ± 0.39; with “CAACGATACAAAAAAGGTACACATATATATATATAT [XGTACX_site8688]”, 10.2 ± 0.47. For AGAGGGGAAAACATGATGCACTAGTATAACCAAGAA, the “gcPBM binding intensity (ln)” value stood at 9.22 ± 0.34.

In the case of TCTTTTTCTTCTTATGTGCACATCAATTATGCTTCT, the “gcPBM binding intensity (ln)” value was found to be 9.33 ± 0.35. Turning to “TTATACACCTTTCATTGTACATATAATTTATATTCT [XGTACX_site8685]”, the “gcPBM binding intensity (ln)” value was found to be 8.95 ± 0.33. With “TATATACATTTATGTACACACACATATATGTATATT [CACACA_site8971]” the figure was 8.59 ± 0.34; with “ACCTAATTTTTATATTGTACATAATATAATATATAT [XGTACX_site1715]”, 8.66 ± 0.3; with “TATTGCCCTGGACACACACACATATATATATATATA [CACACA_site5389]”, 10.2 ± 0.51. In the case of “AAAAAAAAAAAAAAAACACACACATATATATATATA [CACACA_site8571]”, the “gcPBM binding intensity (ln)” value amounted to 10.1 ± 0.21. The same measure for “TAAGGATGAATCCTTTGTACATATATATATATATAT [XGTACX_site1242]”: 10.2 ± 0.28. The same measure for “TCTATAAAGGAATATACACACATATATATATATATA [CACACA_site410]”: 10 ± 0.26; for “AATATATAAACACGTACACACACATATATGTATATA [CACACA_site9168]”: 8.73 ± 0.43; for “AAAATATATTCAACTTGTACATATATATATATATAT [XGTACX_site7629]”: 10.3 ± 0.13. “AAAAAAAAAAAAAAAACACACAAACATCAAATTACT [CACACA_site6950]”: the “gcPBM binding intensity (ln)” value was determined as 8.69 ± 0.24. The same measure for “AAACATAAGGGACACACACACATATATATATATATA [CACACA_site5920]”: 10.3 ± 0.16. In the case of “TGTATAATCATATATACACACACATATATATATATA [CACACA_site8674]”, the “gcPBM binding intensity (ln)” value turned out to be 10.1 ± 0.24. With “ATAAAAAAAGGACACACACACATATATATATATATA [CACACA_site5662]” the figure was 10.2 ± 0.42; with “TGTAGATAAAATAAACGTACGTATTGATTTTTTTCA [XGTACX_site1610]”, 8.26 ± 0.41; with “ACCATACATACATACACACACACACGCATATTTATA [CACACA_site7386]”, 9.05 ± 0.6. The same measure for “CCACTATATAAAATCACACATTTATATTATACATAT [CACACA_site4570]”: 8.43 ± 0.4. The same measure for “TATACATATATTATATGTACATATATATATAATATA [XGTACX_site2942]”: 8.29 ± 0.28. For the sequence “TATCACAAAATATACTGTACATACAGGCAGTAATAT [XGTACX_site2487]”, the “gcPBM binding intensity (ln)” value was 8.71 ± 0.34. The same measure for “AAAAAAAATATATTACAAAACTTAGGATCCTAATAT [CACACA_negctrl_site470]”: 8.48 ± 0.39. For “TTTTAAATAATTCGTAATTATAATTATGGAAAAAAG [CACACA_negctrl_site152]”, the “gcPBM binding intensity (ln)” value is 8.43 ± 0.48.
